Source: PubChem BioAssay (National Center for Advancing Translational Sciences (NCATS))
ALDH1A1 block: qHTS Assay for Inhibitors of Aldehyde Dehydrogenase 1 (ALDH1A1) | AID 1030, 2008 | Purified ALDH1A1, NADH fluorescence, propionaldehyde substrate | 220,000 compounds, 7.3% hits | Aldehyde dehydrogenase 1A1 (Homo sapiens), P00352 | Potency, µM (top dose mostly 75.3 µM), for inactives: top-dose activity, negative = inhibition, usual class: inhibitors; active = well fitted inhibition curve with a large enough effect, not every such curve was filed as active; inconclusive = small, poorly fitted or top-dose-only effect, or another doubt; inactive = no such curve, though single readings can be large or run the other way;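 also: potency is read from the fitted curve at half-maximal effect; plate controls were no enzyme wells and a reference inhibitor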
FBPA coupling cs: qHTS Assay for Inhibitors of Fructose-1,6-bisphosphate Aldolase from Giardia Lamblia: Coupling assay counterscreen | coupling enzyme system counterscreen, AmpLite Red fluorescence | activity change, negative = inhibition, % at 58.2 µM, hits read low | 290,000 compounds, 0.67% hits; in the data active = activity change below about -30%
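Fluorescence at 525 nm excitation and 598 nm emission measured inhibition of the coupled detection system without aldolase. Compounds (at 57.5 uM final) were preincubated 10 min at room temperature with coupling enzyme reagent before a 20 min substrate/AmpLite Red step.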
Sfp inh: qHTS Assay for Inhibitors of Bacillus subtilis Sfp phosphopantetheinyl transferase (PPTase); 4'-phosphopantetheinyl transferase ffp (Bacillus subtilis), Q9F4F7; Biochemical Sfp PPTase activity, qHTS; Potency, µM, without a hit: largest response in the series, negative = inhibition, usual class: inhibitors; 310,000 compounds, 3.5% hits;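 also: the enzyme is Sfp with the accession as filed and its product quenches rhodamine fluorescence; potency is read from the fitted curve at half-maximal effect; 0% = enzyme reaction without inhibitor and -100% = no enzyme wells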
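Reaction rates are the 30-min fluorescence difference (ex 525, em 598 nm) in wells containing 15 nM Sfp, 5 uM rhodamine-CoA and 12.5 uM BHQ-2-YbbR at pH 7.6 with 10 mM MgCl2.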
NPSR antagonist: qHTS Assay for Antagonists of the Neuropeptide S Receptor: cAMP Signal Transduction; Q6W5P4; CHO-NPSR cells, cAMP TR-FRET, antagonist mode; Potency, µM (top dose mostly 38.3 µM), without a hit: top-dose activity change, negative = inhibition, usual class: inhibitors; 220,000 compounds, 1% hits; AID 1461, 2008; also: potency is read from the fitted curve at half-maximal effect; nearly all actives have a fitted effect of over 50% in size
Target sequence (Q6W5P4 whole entry, looked up): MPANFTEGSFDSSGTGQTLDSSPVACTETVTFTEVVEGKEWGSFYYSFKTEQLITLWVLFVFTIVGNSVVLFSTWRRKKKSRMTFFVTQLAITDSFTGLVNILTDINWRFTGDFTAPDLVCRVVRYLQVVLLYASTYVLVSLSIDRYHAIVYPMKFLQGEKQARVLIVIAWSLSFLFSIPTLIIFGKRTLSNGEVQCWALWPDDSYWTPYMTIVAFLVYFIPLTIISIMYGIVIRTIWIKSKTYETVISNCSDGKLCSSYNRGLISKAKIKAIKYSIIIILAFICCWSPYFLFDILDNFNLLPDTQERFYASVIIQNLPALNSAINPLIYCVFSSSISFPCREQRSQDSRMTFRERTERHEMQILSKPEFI
GoLoco inh red: qHTS Assay for Inhibitors of RGS12 GoLoco Motif Activity (Red Fluorophore); Guanine nucleotide-binding protein G(i) subunit alpha-1 (Homo sapiens), P63096; Gai1:RGS12 GoLoco peptide FP, rhodamine, 10 min; Potency, µM (series often up to 61.6 µM), for inactives: top-dose activity, negative = inhibition, most hits filed as inhibitors; 230,000 compounds, 0.44% hits; active = well fitted inhibition curve with a large enough effect, not every such curve was filed as active; inactive = no such curve, though single readings can be large or run the other way; also: potency is read from the fitted curve at half-maximal effect; nearly all actives have a fitted effect of over 30% in size
JMJD2E inh: qHTS Assay for Inhibitors of Human Jumonji Domain Containing 2E (JMJD2E); JMJD2E catalytic domain, FDH-coupled NADH fluorescence (FDH is formaldehyde dehydrogenase); 230,000 compounds, 1.6% hits; Potency, µM (titrated, usually from 57.1 µM), without a hit: at the top dose activity change, negative = inhibition, actives largely listed as inhibitors; active = well fitted inhibition curve with a large enough effect, not every such curve was filed as active; inconclusive = small, poorly fitted or top-dose-only effect, or another doubt; inactive = no such curve, though single readings can be large or run the other way;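 also: potency is read from the fitted curve at half-maximal effect; 0% = wells with enzyme and -100% = buffer wells without enzyme; nearly all actives have a fitted effect of over 50% in size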
Target sequence (B2RXH2 1-337 limits assumed): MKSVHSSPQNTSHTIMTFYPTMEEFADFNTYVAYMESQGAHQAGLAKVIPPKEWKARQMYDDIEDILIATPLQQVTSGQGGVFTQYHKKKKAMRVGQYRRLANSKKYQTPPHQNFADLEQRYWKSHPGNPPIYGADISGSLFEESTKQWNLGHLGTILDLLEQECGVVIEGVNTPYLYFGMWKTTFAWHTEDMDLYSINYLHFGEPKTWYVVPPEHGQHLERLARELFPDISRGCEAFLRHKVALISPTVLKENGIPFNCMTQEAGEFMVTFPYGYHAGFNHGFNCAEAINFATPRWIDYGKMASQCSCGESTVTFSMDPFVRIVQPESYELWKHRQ
An asterisk follows results filed as active; ? = inconclusive; / = no result given; [ ] = another dose, or the depositor's remark. A selection: hits, their analogues and other compounds. The true share with any hit is near 8.5%. Unless noted, calls follow the shape of the dose curve; as a rule, active = well fitted curve in the direction sought with a large enough effect; inconclusive = small, poorly fitted or top-dose-only effect, or another doubt; inactive = no such curve, though single readings can be large; an effect the other way counts as inactive or inconclusive. Unless noted, % is scaled to controls: 0 for no effect and ±100 for the full control effect.

SMILES | ALDH1A1 block | FBPA coupling cs | Sfp inh | NPSR antagonist | GoLoco inh red | JMJD2E inh
O=C(Nc1ccccc1)c1ccc(CSc2ncccn2)cc1 | 9% | 1 | -3% | -12%[46.1 µM] | 2.2µM* | 1%
CCn1nnnc1SCC(=O)Nc1nc(-c2cccs2)cs1 | 3.2µM* | -5 | 7% | ? | 6% | 11%
O=C(CCCc1c[nH]c2ccccc12)NCc1ccccc1C(F)(F)F | / | -1 | 4% | / | / | /
CCOc1ccc(/C=N/NC(=O)C(C)N(c2ccc(OC)cc2)S(C)(=O)=O)cc1 (configuration not stated) | -3% | 4 | 0% | -10%[46.1 µM] | 6% | 0%
Cc1c(N2C(=O)CSC2c2ccc(F)cc2)c(=O)n(-c2ccccc2)n1C (configuration not stated) | / | 2 | 27% | 3% | 10% | -7%
CCOC(=O)c1c(NC(=O)CC)sc(C(C)=O)c1C | 14µM* | 1 | 40µM* | -13%[46.1 µM] | 4% | -5%
Cc1ccc(C(=O)c2ccc([N+](=O)[O-])cc2)cc1 | -7% | 0 | 3% | -1%[46.1 µM] | 0% | -4%
CCN1CCN(CCCNC(=O)C2c3ccccc3C(=O)N(c3ccc(OC)cc3)C2c2ccc(OC)cc2)CC1 (configuration not stated) | 7% | -3 | -4% | -32% | 1% | -8%
COc1ccc(C(C)=O)cc1COc1cccnc1[N+](=O)[O-] | / | -1 | 9% | / | / | /
O=C(Nc1ccc2c(c1)OCO2)c1ccc(N2CCCC2)c([N+](=O)[O-])c1 | 16µM* | -4 | -3% | -18% | 7% | 0%
N#C/C(C(=O)Nc1ccc(Cl)cc1)=C(/S)Nc1ccccc1 | / | 7 | 0.79µM* | / | / | /
COc1ccc(C)cc1NS(=O)(=O)c1cccc2nonc12 | 14µM* | -4 | 0% | -11%[46.1 µM] | -1% | -2%
C[C@@H](C(=O)NCCF)[C@H]1C[C@]1(C)[C@H](NC(=O)OCc1ccccc1)c1ccccc1 | ? | -1 | 24% | / | -3% | 10%
O=C(Cc1ccccc1)NC(NC(=S)Nc1cc(Cl)ccc1Cl)C(Cl)(Cl)Cl (configuration not stated) | ? | 0 | -6% | -7%[46.1 µM] | 11% | -1%
NC(=S)NCCCC(N)C(=O)O (configuration not stated) | 2.5µM* | / | / | 1%[46.1 µM] | -3% | -5%
O=C(NC(=S)N1CCCCC1)c1csc([N+](=O)[O-])c1 | / | 0 | -3% | 49% | -5% | -1%
CC1CN(c2ccc([N+](=O)[O-])cc2C#N)CC(C)O1 (configuration not stated) | 14µM* | 3 | 2% | -14% | -7% | -18%
O=C(NC(=S)Nc1nc(-c2cccc3ccccc23)cs1)c1cc2ccccc2o1 | 20µM* | 1 | -15% | ? | -11% | 8%
O=C(C1=C[C@@H](C2CC2)C[C@@H](OCCCCO)O1)N1CCN(Cc2ccccc2)CC1 | ? | 0 | 11% | 0% | 0% | -7%
O=C(COC(=O)c1ccc(Br)o1)Nc1ncc(Cl)cc1Cl | 19µM* | 0 | -6% | 10% | 24% | 15%
COc1cc(C(=O)N/N=C(\C)Cc2ccccc2)cc(OC)c1OC | 20µM* | 1 | -6% | 19% | -7% | 38%
CN(C)S(=O)(=O)c1cccc(NC(=O)CN2C(=O)NC(Cc3c[nH]c4ccccc34)C2=O)c1 (configuration not stated) | -9% | 0 | -1% | 3% | 13% | -5%
CCC(C)(C)n1nnnc1C(c1ccc(O)cc1)N1CCc2ccccc2C1 (configuration not stated) | ? | 5 | 14µM* | 3% | -11% | -6%
CCCC[C@@H]1CCCO[C@@](C(=O)NCc2ccc(C)o2)(C(F)(F)F)C1 | / | 1 | ? | / | / | /
CC(C)OCCCNC(=O)c1sc(=S)n(C)c1N | -96% | 0 | 50µM* | 4%[46.1 µM] | 3% | -13%
SMILES | ALDH1A1 block | FBPA coupling cs | Sfp inh | NPSR antagonist | GoLoco inh red | JMJD2E inh
CC1Cc2nc(SCC(=O)Nc3nc4ccccc4s3)n(C)c(=O)c2S1 (configuration not stated) | 10% | 3 | 3% | -4%[46.1 µM] | 2% | 4%
COCCN(CC1CCCN(C2Cc3ccccc3C2)C1)C(=O)CCC(N)=O (configuration not stated) | / | 2 | 11% | / | / | /
Nc1c(S(=O)(=O)c2cccs2)c2nc3ccccc3nc2n1/N=C/c1cccc(O)c1 | ? | 0 | 5% | 7.9µM* | 0% | ?
O=[n+]1c2c(n([O-])c3cc(F)ccc31)CCCC2 | -2% | -4 | 3% | -9%[46.1 µM] | -6% | -5%
NC(=S)N(c1ccccc1)c1ccccc1 | ? | 5 | 45µM* | 2% | 10% | -5%
O=[N+]([O-])c1ccc(NC(=S)N/C(=N/CS(=O)(=O)c2ccccc2)c2ccccc2)cc1 | 28µM* | 1 | -7% | ? | -4% | -1%
COc1cc2[nH]c3c(=O)n(CCN(C(C)C)C(C)C)cnc3c2cc1OC | ? | -45* | -19% | -2%[46.1 µM] | 8% | ?
CN(C)CCN1CCc2ccccc21 | ? | -43* | -9% | -9%[46.1 µM] | 13% | ?
Cn1cc(S(=O)(=O)N2CCc3ccccc32)cc1C(=O)NC(C)(C)C | / | -3 | 9% | / | / | /
Cc1ccc(-c2noc(CN3CCN(c4ccccc4F)CC3)n2)cc1 | 11µM* | 0 | -3% | -11%[46.1 µM] | 8% | 6%
COc1ccc(S(=O)(=O)NC2CC(C)(C)NC(C)(C)C2)c2ccccc12 | / | -4 | 10% | / | / | /
Cc1cc(Br)ccc1OCCn1ccnc1 | -3% | 0 | 9% | 7% | -4% | ?
O=S(=O)(NCCSc1nnnn1-c1ccccc1)c1cccs1 | 13µM* | 0 | 9% | -6%[46.1 µM] | 1% | 6%
N#C/C(=C(/O)c1ccc(-c2cccc([N+](=O)[O-])c2)o1)c1nc2ccccc2s1 | ? | -2 | 35µM* | 10% | 18% | 0%
COc1ccc(/C=N/NC(=O)Cc2n[nH]c(=O)[nH]c2=O)cc1 | / | 2 | 9% | 13% | 0% | -6%
O=C(CSc1nnnn1-c1ccccc1)c1ccco1 | ? | 1 | 8% | 9% | 0% | 2%
CCN(CC)CC(=O)Nc1scc2c1c(=O)oc1ccccc12 | / | 2 | -7% | 5% | -2% | -3%
CC(C)NC(=O)N1CCC2(CC1)CCN(S(C)(=O)=O)CC2 | 5% | 2 | 16% | / | 6% | /
